# Measured values reported in PubChem BioAssay AID504810 (National Center for Advancing Translational Sciences (NCATS), 2011).
# Among all 330,000 compounds or so, about 670 (0.2%) were called active. The sample holds actives, similar compounds and a random draw of the others, so the mix is not that of the screen.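 How the source made its calls: active means activity change below a set negative limit, meaning inhibition stronger than a set level (cut at about -70% in these data); inconclusive means activity change between two set negative limits; inactive means the rest.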
# Target: Thyrotropin receptor (Homo sapiens) (UniProt P16473)
# Sequence (P16473 whole entry, looked up): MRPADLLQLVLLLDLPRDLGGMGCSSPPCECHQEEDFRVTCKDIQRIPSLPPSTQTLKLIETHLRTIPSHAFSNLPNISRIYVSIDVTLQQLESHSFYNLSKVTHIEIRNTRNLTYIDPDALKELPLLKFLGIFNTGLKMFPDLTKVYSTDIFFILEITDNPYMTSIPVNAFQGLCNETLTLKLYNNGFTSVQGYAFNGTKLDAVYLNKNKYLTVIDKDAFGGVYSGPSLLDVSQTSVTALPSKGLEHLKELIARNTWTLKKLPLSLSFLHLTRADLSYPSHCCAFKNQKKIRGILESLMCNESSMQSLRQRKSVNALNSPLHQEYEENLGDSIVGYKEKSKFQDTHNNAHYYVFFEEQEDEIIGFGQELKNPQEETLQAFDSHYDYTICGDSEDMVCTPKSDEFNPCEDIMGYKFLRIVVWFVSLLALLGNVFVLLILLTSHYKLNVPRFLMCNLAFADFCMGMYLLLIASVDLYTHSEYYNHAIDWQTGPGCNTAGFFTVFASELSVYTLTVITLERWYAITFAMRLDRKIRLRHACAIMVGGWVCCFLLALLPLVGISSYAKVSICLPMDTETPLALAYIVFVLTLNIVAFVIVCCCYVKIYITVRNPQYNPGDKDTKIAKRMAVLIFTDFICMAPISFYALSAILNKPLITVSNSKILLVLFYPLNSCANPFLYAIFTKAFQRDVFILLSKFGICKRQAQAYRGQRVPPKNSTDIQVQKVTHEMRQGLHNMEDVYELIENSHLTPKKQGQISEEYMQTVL
# Experiment: Antagonists of the Thyroid Stimulating Hormone Receptor: HTS campaign
# Details: TSHR-expressing cells, TSH-stimulated cAMP HTRF, 2 h; at 11.5 µM; active compounds read low
# Procedure, shortened: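 TSHR-expressing cells, 200/well, pre-treated with compound, then stimulated with EC80 TSH (4nM final) for 2 hours at 37 deg C. cAMP measured by competitive HTRF: anti-cAMP cryptate antibody in lysis buffer plus cAMP-d2, read after 30 minutes at room temperature.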
# On the % scale 0 is the no-effect control and ±100 the full control effect.
row,Compound,"activity change, negative = inhibition"
1,CC(NC(=O)CNC(=O)Cc1cccc2ccccc12)c1ccc(S(N)(=O)=O)cc1 (stereo not given),-28.1% (inactive)
2,COc1cc(OC)c(S(=O)(=O)Nc2ccccc2C(=O)O)cc1S(=O)(=O)Nc1ccccc1C(=O)O,-2.52% (inactive)
3,NS(=O)(=O)c1cc(C(=O)NCCOc2ccccc2)c(Cl)cc1Cl,8.26% (inactive)
4,CCOc1ccc(N(CC(=O)NCCc2ccc(F)cc2)S(=O)(=O)c2ccccc2)cc1,-7.25% (inactive)
5,O=C(CC(O)(C(F)(F)F)C(F)(F)F)Nc1ccc(Cl)c(Cl)c1,-74.6% (active)
6,CCOCCCNC(=O)C(NC(=O)c1ccc(=O)[nH]c1)c1ccc(Cl)cc1 (stereo not given),-71.3% (active)
7,Cc1ccc(SCC(=O)c2cc(C)c(OC(=S)N(C)C)c(C)c2)cc1,-25% (inactive)
8,CCOC(=O)C1(Cc2ccccc2C)CCCN(C(=O)CN2C(=O)CSC2=O)C1 (stereo not given),28.6% (inactive)
9,O=C(Cc1c(F)cccc1Cl)Nc1ncc([N+](=O)[O-])s1,-13.2% (inactive)
10,CCn1nc(C(=O)NNC(=O)C2CSC3(C)CCC(=O)N23)c2ccccc2c1=O (stereo not given),6.6% (inactive)
11,CC(Sc1nncs1)C(=O)NCc1ccc2c(c1)OCO2 (stereo not given),18.9% (inactive)
12,COc1cccc(CNC(=O)c2nnn(CC(=O)Nc3cc(C)ccc3C)c2N)c1,4.35% (inactive)
13,CCOC(CNC(=O)C(=O)NCC(c1ccco1)N1CCN(c2ccc(OC)cc2)CC1)OCC (stereo not given),0.959% (inactive)
14,Cc1ccc(Nc2nc(N3CCOCC3)nc(N3CCOCC3)n2)cc1Cl,-135% (active)
15,CC(C)C[C@H](NC(=O)[C@H](O)[C@H](N)Cc1ccccc1)C(=O)O,-6.27% (inactive)
16,CSc1ccccc1N1CCN(CCCCCC(=O)NC2CCCc3ccccc32)CC1 (stereo not given),-13.5% (inactive)
17,COc1cc(/C=C(/NC(=O)c2ccc(Cl)cc2Cl)C(=O)O)cc(OC)c1OC,-0.961% (inactive)
18,c1n[nH]c(NCc2ccc3c(c2)OCO3)n1,5.91% (inactive)
19,Cc1nnc(NC(=O)CSc2nccn2-c2cccc(C)c2C)s1,-14.2% (inactive)
20,Cc1cc(C(=O)N/N=C/c2cc([N+](=O)[O-])cc(C)c2O)n[nH]1,13.9% (inactive)
21,CCOC(=O)NN1C(=O)c2ccccc2NC1c1ccccc1O (stereo not given),8.06% (inactive)
22,Cc1cc(C)c2oc(C(=O)Nc3ccc(S(=O)(=O)Nc4nccc(C)n4)cc3)cc(=O)c2c1,-137% (active)
23,Cc1cc(C(=O)NC2CCCc3c2cnn3-c2cccc(C)c2C)c(C)o1 (stereo not given),-79.3% (active)
24,O=C1NC2(CCCCCC2)C(=O)N1CCS(=O)(=O)Oc1ccccc1,-2.81% (inactive)
25,COc1cccc(NC(=O)C2CCCN(c3ncnc4c3nc3n4CCCCC3)C2)c1 (stereo not given),-12.1% (inactive)

row,Compound,"activity change, negative = inhibition"
1,CC(Oc1ccccc1)C(=O)NN1Cc2ccccc2C1=N (stereo not given),8.16% (inactive)
2,CC(NC(=O)COC(=O)CCC(=O)c1ccc(Cl)cc1)c1ccccc1 (stereo not given),-10.7% (inactive)
3,CN(C)c1ccc(CNC(=O)CN2C(=O)COc3ccc(S(=O)(=O)N4CCCC4)cc32)cc1,-5.17% (inactive)
4,Cc1ccccc1NC(=O)CSc1nc2ccc(Nc3nc(N4CCOCC4)nc(N4CCOCC4)n3)cc2s1,-6.48% (inactive)
5,COc1ccc(N2C(=O)NC(NS(=O)(=O)c3ccc(Cl)cc3)(C(F)(F)F)C2=O)cc1 (stereo not given),-105% (active)
6,CS(=O)(=O)N(CC(=O)N/N=C/c1ccccn1)c1ccc(Oc2ccccc2)cc1,-9.31% (inactive)
7,CC1CCCCC1NC(=O)CO/N=C/c1ccc(OC(F)F)cc1 (stereo not given),-11.3% (inactive)
8,COc1ccc(NC(=O)CSc2nnc(Cc3ccccc3)c(=O)n2N)cc1,7.33% (inactive)
9,Cc1ccc(S(=O)(=O)c2c[nH]c3ccc(Cl)cc3c2=O)cc1,-9.54% (inactive)
10,Cc1ccsc1C(=O)OCC(=O)Nc1cccc(F)c1,-3.82% (inactive)
11,Cc1ccc(S(=O)(=O)NC2(C(F)(F)F)NC(=O)N(CCc3ccccc3)C2=O)cc1 (stereo not given),-3.44% (inactive)
12,CCN(c1ccccc1)S(=O)(=O)c1cc(C(=O)NCc2ccccn2)ccc1C,0.209% (inactive)
13,CN(c1ccccc1)S(=O)(=O)c1cc(C(=O)OCC(=O)N2CCN(C(=O)c3ccco3)CC2)ccc1Cl,-10.1% (inactive)
14,N=C1C(c2nc3ccccc3s2)=C(O)CN1NC(=O)c1ccc([N+](=O)[O-])cc1,-1.44% (inactive)
15,O=C(NNC(=O)c1cc(-c2ccccc2Cl)nc2ccccc12)c1csc(N2CCOCC2)n1,0.138% (inactive)
16,CCOc1ccc(C(=O)NC2CCN(CC(=O)NCc3cccs3)CC2)cc1,1.48% (inactive)
17,Cc1ccnc(NS(=O)(=O)c2ccc(NC(=O)c3oc4ccc(F)cc4c3C)cc2)n1,4.87% (inactive)
18,CCO[C@@H]1OC(C(=O)NCc2nc3ccccc3[nH]2)=C[C@H](C2CCCCC2)[C@H]1CCCO,-6.97% (inactive)
19,Cc1ccc(N(CCC(=O)O)S(=O)(=O)c2cccc(C(F)(F)F)c2)cc1,22.4% (inactive)
20,Cc1sc2ncn(CC(=O)NCCCC(=O)NCc3ccc(F)cc3)c(=O)c2c1C,-97.7% (active)
21,O=C1C=C(c2cccc(Cl)c2O)C[C@@H](c2ccc(F)cc2)C1,-23% (inactive)
22,CCOC(=O)C1(CC2CCCCO2)CCN(Cc2nc(-c3cccs3)oc2C)CC1 (stereo not given),-7.01% (inactive)
23,N#Cc1nc(Cc2cccc3ccccc23)oc1NCc1ccc2c(c1)OCO2,-94.7% (active)
24,COc1ccc(-n2cnnc2SCC(=O)Nc2cccc([N+](=O)[O-])c2)cc1,-5.22% (inactive)
25,C/C(=N\NC(=O)c1cc(-c2ccc(O)cc2)nc2ccccc12)c1cccnc1,0.505% (inactive)
